Measured values as given in article PMC4336329 (PLoS ONE, 2015).
Hit rate of the full screen: of about 310,000 compounds, about 14,000 (4.5%) showed an effect of 50% or more. The effect is printed as a negative number. Many of the other results were omitted from the sample, so strong results are more common in it than they were.

The compounds below were run against human ether-à-go-go-related gene (hERG) potassium channel (human, UniProt Q12809) (assay: primary screen, population patch clamp on CHO cells stably expressing hERG; higher = less effect of the substance).
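Also: peak tail current of the secondary pulse compared with the same well before compound.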

Sequence of human ether-à-go-go-related gene (hERG) potassium channel (Q12809 whole entry, looked up): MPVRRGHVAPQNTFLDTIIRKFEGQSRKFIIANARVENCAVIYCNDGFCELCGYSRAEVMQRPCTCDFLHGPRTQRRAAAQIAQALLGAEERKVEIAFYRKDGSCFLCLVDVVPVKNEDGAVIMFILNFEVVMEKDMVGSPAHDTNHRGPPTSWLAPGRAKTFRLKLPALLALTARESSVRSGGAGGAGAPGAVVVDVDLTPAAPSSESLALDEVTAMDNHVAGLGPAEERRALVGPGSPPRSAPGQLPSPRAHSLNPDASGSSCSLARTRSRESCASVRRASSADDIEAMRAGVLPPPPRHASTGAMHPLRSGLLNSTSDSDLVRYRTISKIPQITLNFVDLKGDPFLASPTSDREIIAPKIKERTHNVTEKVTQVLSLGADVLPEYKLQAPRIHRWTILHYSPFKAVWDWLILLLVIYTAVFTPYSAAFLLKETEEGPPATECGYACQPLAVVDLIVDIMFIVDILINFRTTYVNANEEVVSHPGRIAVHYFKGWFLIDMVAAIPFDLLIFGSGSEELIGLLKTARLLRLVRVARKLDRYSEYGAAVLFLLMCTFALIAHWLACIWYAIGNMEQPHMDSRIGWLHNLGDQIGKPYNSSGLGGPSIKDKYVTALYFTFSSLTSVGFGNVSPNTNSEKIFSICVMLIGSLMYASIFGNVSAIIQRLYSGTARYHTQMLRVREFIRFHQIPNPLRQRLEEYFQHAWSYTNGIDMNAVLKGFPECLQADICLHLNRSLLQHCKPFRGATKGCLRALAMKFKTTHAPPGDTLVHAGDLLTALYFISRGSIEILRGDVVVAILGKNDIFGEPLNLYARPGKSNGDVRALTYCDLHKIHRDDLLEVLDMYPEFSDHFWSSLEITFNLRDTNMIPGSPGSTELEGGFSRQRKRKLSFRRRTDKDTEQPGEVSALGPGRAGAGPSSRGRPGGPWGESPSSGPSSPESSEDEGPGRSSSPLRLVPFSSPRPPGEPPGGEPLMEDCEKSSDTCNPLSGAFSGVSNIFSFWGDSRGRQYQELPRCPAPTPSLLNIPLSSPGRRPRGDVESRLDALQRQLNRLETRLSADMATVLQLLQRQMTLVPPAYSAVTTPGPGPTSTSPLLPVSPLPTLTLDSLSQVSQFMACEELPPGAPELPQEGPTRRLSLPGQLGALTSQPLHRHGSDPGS

Point of comparison: `O=C(C1CC1)N1CCC(c2nc(-c3ccc(S(=O)(=O)N4CCCC4)cc3)no2)CC1`, “hERG current change (%, negative = inhibition) at 10uM” value -13%. Against it:
- O=C(N1CCOCC1)N1CCC(c2nc(-c3ccc(S(=O)(=O)N4CCOCC4)cc3)no2)CC1 — higher, -2.07%
- O=C(c1cccs1)N1CCC(c2nc(-c3ccc(S(=O)(=O)N4CCOCC4)cc3)no2)CC1 — lower, -68.8%
- O=C(c1ccccc1)N1CCC(c2nc(-c3ccc(S(=O)(=O)N4CCOCC4)cc3)no2)CC1 — lower, -60.8%
- Cc1cccc(C(=O)N2CCC(c3nc(-c4ccc(S(=O)(=O)N5CCOCC5)cc4)no3)CC2)c1 — higher, -3.33%
- O=C(Nc1ccccc1)N1CCC(c2nc(-c3ccc(S(=O)(=O)N4CCOCC4)cc3)no2)CC1 — higher, -4.94%
- O=C(CN1C(=O)C2CC=CCC2C1=O)Nc1ccc(OC(F)(F)F)cc1 (stereo not drawn) — lower, -14.2%
- CCOC(=O)c1c(-c2ccccc2)csc1NC(=O)CSc1ccccc1 — higher, -4.13%
- O=C(CSc1nnc(Cc2ccsc2)o1)c1ccccc1 — lower, -16.7%
- CC1(C)CC(=O)C(C=Nc2ccc(Cl)cn2)=C(O)C1 — higher, 11.6%
- CN(c1ccc(Cl)cc1)c1cc(=O)n(C)c2ccccc12 — lower, -51.8%
- CN(C(=O)COc1cc(=O)n(C)c2ccccc12)c1ccc(Cl)cc1 — lower, -29.2%
- COc1cc(=O)n(C)c2ccccc12 — higher, -4.88%
- CCC(CC)COC(=O)C1=C(C)NC(=O)NC1c1ccc([N+](=O)[O-])cc1 (stereo not drawn) — higher, 11.6%
- Cc1ccc(NS(=O)(=O)c2cccc(C(=O)NCC(c3ccc(F)cc3)N3CCOCC3)c2)cc1 (stereo not drawn) — lower, -16.8%
- COc1cc(CN2CC=C(c3ccc(F)cc3)CC2)cc(OC)c1 — lower, -57.3%
- CCN(CC)c1ccc(CN2CC=C(c3ccc(F)cc3)CC2)cc1 — lower, -78.4%
- COc1ccc(CN2CC=C(c3ccc(F)cc3)CC2)cc1Br — higher, -11.7%
- CCN(CC)c1ccc(CN2CCCCCC2)cc1 — lower, -20.4%
- O=[N+]([O-])c1ccccc1CN1CC=C(c2ccc(F)cc2)CC1 — higher, -12.8%
- CN(C)c1ccc(CN2CC=C(c3ccc(F)cc3)CC2)cc1 — lower, -69.9%
- O=[N+]([O-])c1cccc(CN2CC=C(c3ccc(F)cc3)CC2)c1 — lower, -39.2%
- COc1cccc(CN2CC=C(c3ccc(F)cc3)CC2)c1 — lower, -26.5%
- COc1cc(C)c(CN2CC=C(c3ccc(F)cc3)CC2)cc1C — lower, -37.2%
- CCOC(=O)c1c(S(=O)(=O)N2c3ccccc3CC2C)c(C)n(C)c1C (stereo not drawn) — higher, 13.1%
- CC(=O)Oc1ccc(C(=O)Nc2cccc(-c3nnc(-c4ccco4)o3)c2)cc1 — higher, 0.775%
- O=C(COC(=O)C1(c2ccc(F)cc2)CCCC1)NC1CC1 — higher, 0.676%
- CCC1(C)Cc2c(sc3nc(SC)n(Cc4ccccc4)c(=O)c23)CO1 (stereo not drawn) — higher, 6.63%
- Cc1sc(NC(=O)C2=COCCO2)nc1-c1ccc(Cl)cc1 — higher, 13%
- CCCCn1c(=O)c(CCC(=O)OCC(=O)NC(=O)NCCC(C)C)nc2ccccc21 — higher, -9.31%
- CCc1nnc(NC(=O)C2CCCN(S(=O)(=O)c3ccccc3)C2)s1 (stereo not drawn) — higher, 5.15%
- Cc1nc2cc(NC(=O)COc3ccccc3C#N)ccc2n1-c1ccccc1 — higher, -4.85%
- CCN(CC)S(=O)(=O)c1ccc(N2CCN(CCOc3ccc(OC)cc3)CC2)nc1 — lower, -46.8%
- Clc1ccc(OCCN2CCN(c3ncnc4sccc34)CC2)cc1 — lower, -81.2%
- NS(=O)(=O)c1ccc(N2CCN(CCOc3ccc(Cl)cc3)CC2)nc1 — lower, -69.8%
- Cc1cc(C)c(C#N)c(N2CCN(CCOc3ccc(Cl)cc3)CC2)n1 — lower, -33.6%
- Cc1sc2ncnc(N3CCN(CCOc4ccc(Cl)cc4)CC3)c2c1C — higher, -9.02%
- Clc1ccc(OCCN2CCOCC2)cc1 — higher, 17%
- CN(C)C(=O)CSc1ccc(S(=O)(=O)N2CCOCC2)cn1 — higher, 10.6%
- O=C(CSc1nnc(-c2cccs2)o1)N1CCCCC1 — higher, 2.99%
- CCOC(=O)CSc1nc2ccccc2c(=O)n1-c1ccc(C)cn1 — higher, 0.327%
- O=C(/C=C/c1ccc(F)cc1)NCC1(c2ccccc2)CCOCC1 — lower, -50.5%
- O=C(/C=C/c1ccccc1)NCC1(c2ccccc2)CCOCC1 — higher, -9.11%
- O=C(/C=C/c1ccco1)NCC1(c2ccccc2)CCCC1 — higher, -4.49%
- O=C(NC1CCCC1)C(c1ccncc1)N(C(=O)c1csnn1)c1ccccc1 (stereo not drawn) — higher, 15.1%
- Cc1cc(N2C(=O)C(O)=C(C(=O)c3ccco3)C2c2ccc(Cl)cc2)no1 (stereo not drawn) — higher, -6.77%
- O=C(NCC(=O)N(c1cccc(F)c1)C(C(=O)NCC1CCCO1)c1ccccc1)c1ccco1 (stereo not drawn) — higher, 6.26%
- Cc1ccc(S(=O)(=O)N(C)c2ccc(C(=O)NCC3(N(C)C)CCCCC3)cc2)cc1 — lower, -65.4%
- Cc1ccc(S(=O)(=O)N(C)c2ccc(C(=O)NCC3CCCO3)cc2)cc1 (stereo not drawn) — lower, -16.7%
- Cc1ccc(S(=O)(=O)N(C)c2ccc(OCC(=O)NCC3(N(C)C)CCCCC3)cc2)cc1 — lower, -73.5%
- Cc1ccc(S(=O)(=O)N(C)c2ccc(C(=O)NCCc3ccccc3)cc2)cc1 — higher, -6.94%
- Cc1ccc(S(=O)(=O)N(C)c2ccc(OCC(=O)NCc3ccco3)cc2)cc1 — lower, -44.8%
- COc1ccc(CCNC(=O)COc2ccc(N(C)S(=O)(=O)c3ccc(C)cc3)cc2)cc1 — higher, 6.95%
- O=C(CN1C(=O)NC(CCc2ccccc2)C1=O)NC1CC1 (stereo not drawn) — higher, 18.8%
- Cc1ccc(SC(C)C(=O)NCc2cccnc2)cc1 (stereo not drawn) — higher, 5.44%
- COc1ccc(C(C)(C)C)cc1NC(=S)NCCN1CCOCC1 — higher, 1.38%
- Cc1ccc(Cn2c(=N)c(S(=O)(=O)c3ccc(Br)cc3)cc3c(=O)n4ccccc4nc32)cc1 — higher, -6.27%
- Cc1ccc(Cn2c(=N)c(C(=O)NC3CCCCC3)cc3c(=O)n4ccccc4nc32)cc1 — lower, -65.7%
- Cc1ccc(Cn2c(=N)c(C(=O)NC3CCCC3)cc3c(=O)n4ccccc4nc32)cc1 — lower, -92.7%
- Cc1ccc(Cn2c(=N)c(S(=O)(=O)c3ccc(C)cc3)cc3c(=O)n4ccccc4nc32)cc1 — higher, 17.7%
- C/C(=N\NC(=O)C1CCCC1)c1ccc(Cl)c(Cl)c1 — higher, 13.7%
- O=C(c1ccco1)N1CCN(C(=O)C2CCCN(S(=O)(=O)Cc3ccccc3)C2)CC1 (stereo not drawn) — lower, -35.4%
- O=C(NCc1c(Cl)cccc1Cl)c1ccc2nnsc2c1 — higher, 8.96%
- CCOc1ccc(NC(=O)CNC(=O)c2ccc(OC)c(OC)c2)cc1 — higher, 0.00778%
- CCOc1ccc(NC(=O)CN2CCN(CC(=O)Nc3ccc(C(N)=O)cc3)CC2)cc1 — lower, -72.6%
- CCOc1ccc(NC(=O)CN2CCN(CC(=O)c3ccc(OC)c(OC)c3)CC2)cc1 — lower, -84.4%
- Cc1ccc(OCC(=O)Nc2ccc(C(N)=O)cc2)cc1 — higher, 16.5%
- CCCCOc1ccc(C(=O)N2CCN(CC(=O)Nc3ccc(C)cc3)CC2)cc1OC — lower, -47.1%
- COC(=O)c1ccc(NC(=O)CN2CCCC2)cc1 — higher, 5.33%
- NC(=O)c1ccc(NC(=O)CN2CCOCC2)cc1 — higher, 17.9%
- CCOc1ccc(NC(=O)CN2CCN(CC(=O)Nc3ccc(C(=O)OC)cc3)CC2)cc1 — lower, -66.2%
- COC(=O)c1ccc(NC(=O)CN2CCN(CCO)CC2)cc1.Cl — higher, -5.29%
- Cc1ccccc1C(=O)Nc1nnc(CC(=O)N/N=C/c2cn(Cc3ccccc3)c3ccccc23)s1 — higher, 12.6%
- COc1ccc([N+](=O)[O-])cc1NC(=O)CCN1CCN(C)CC1 — higher, 16.3%
- COC(=O)C(NC(=O)CCC(=O)N[C@@H](C(=O)OC)c1ccccc1)c1ccccc1 (stereo partly drawn) — higher, 9.88%
- N#CC1=CN(Cc2ccccc2)C=C(/C=N/Nc2ccccc2)C1 — higher, -5.72%
- c1ccc2c(CNc3ccc(CNc4ncn[nH]4)cc3)cccc2c1 — higher, 1.99%
- CCCCC(=O)Nc1ccc(C(=O)NNC(=O)CCCOc2ccc(Cl)cc2Cl)cc1 — higher, 7.25%
- Fc1ccc(COc2cccc3cccnc23)cc1 — higher, -8.3%
- CC(OC(=O)c1ccc(NS(=O)(=O)c2ccc3[nH]c(=O)[nH]c3c2)cc1)C(N)=O (stereo not drawn) — higher, 18.1%
- O=C(NC1CCCc2ccccc21)c1cc(S(=O)(=O)N2CCOCC2)ccc1F (stereo not drawn) — higher, 6.48%
- COc1ccc(/C=C/C(=O)Nc2nc(C)c(C(=O)N(C)C)s2)cc1 — higher, 3.15%
- CCN(CC)CCN(C(=O)c1ccc2ccccc2c1)c1nc2ccc(OC)cc2s1.Cl — lower, -30%
- CCOc1cccc2sc(N(CCN(CC)CC)C(=O)c3cccc([N+](=O)[O-])c3)nc12.Cl — lower, -75%
- CCN(CC)CCN(C(=O)c1ccc2ccccc2c1)c1nc2ccc(F)cc2s1.Cl — higher, -12.7%
- CCN(CC)CCN(C(=O)c1ccc(N2C(=O)CCC2=O)cc1)c1nc2cc3c(cc2s1)OCO3.Cl — lower, -44.6%
- CCN(CC)CCN(C(=O)c1cccc([N+](=O)[O-])c1)c1nc2ccc(OC)cc2s1.Cl — lower, -39.1%
- CCOc1ccc2nc(N(CCN(CC)CC)C(=O)c3ccc([N+](=O)[O-])cc3)sc2c1.Cl — lower, -65.7%
- CN(C)CCCN(C(=O)c1cccc(N2C(=O)CCC2=O)c1)c1nc2cc3c(cc2s1)OCO3.Cl — lower, -24%
- CCOc1cccc2sc(N(CCN(CC)CC)C(=O)c3cccc(N4C(=O)CCC4=O)c3)nc12.Cl — lower, -68.4%
- CCN(CC)CCN(C(=O)c1ccc2c(c1)CCCC2)c1nc2ccc(OC)cc2s1.Cl — higher, -5.4%
- CCOc1ccc2nc(N(CCN(CC)CC)C(=O)c3cccc([N+](=O)[O-])c3)sc2c1.Cl — lower, -59.5%
- CCN(CC)CCN(C(=O)c1ccc([N+](=O)[O-])cc1)c1nc2ccc(OC)cc2s1.Cl — lower, -49.7%
